We go through 57 molecules from PubChem BioAssay AID602440 (Sanford-Burnham Center for Chemical Genomics, 2012).

The campaign covered roughly 360,000 compounds. About 2,300 (0.64%) were called active. This is one part of a sample in which actives are shown more often than they occur. No stated cut-off is given here; in the data, active means inhibition mostly above about 40% (no sharp cut-off); inactive means mostly below about 27%.

Sequence of Sentrin-specific protease 8 (Homo sapiens) (Q96LD8 whole entry, looked up): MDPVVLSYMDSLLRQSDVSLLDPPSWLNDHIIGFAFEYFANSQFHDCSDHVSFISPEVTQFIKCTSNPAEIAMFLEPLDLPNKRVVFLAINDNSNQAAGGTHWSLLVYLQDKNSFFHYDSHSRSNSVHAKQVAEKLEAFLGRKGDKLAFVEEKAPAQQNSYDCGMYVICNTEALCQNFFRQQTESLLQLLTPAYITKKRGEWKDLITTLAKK

The test concerns the target Sentrin-specific protease 8 (Homo sapiens) (UniProt Q96LD8). In words: blockers of SENP8 deneddylase activity – biochemical, fluorescence, Nedd8 protein substrate, uHTS, primary screen (AID 602440). Particulars: recombinant SENP8, Nedd8 substrate fluorescence; at 20 µM; hits give high values.
The term inhibition denotes the relative decrease from the control value, in per cent. In the case of `FC(F)(F)c1cc(C(F)(F)F)c2ccc(N3CCN(c4ccccc4)CC3)nc2n1`, the inhibition was -2.9% (inactive).
As for `O=C1CC(c2ccccc2)=NN1c1ccc([N+](=O)[O-])cc1`, the figure is 71.2% (active).
The figure for `Nc1cccc(S(=O)(=O)Nc2ccc(SC(F)F)cc2)c1` is 5.2% (inactive); for `O=C(Cc1ccccc1)NC(=S)Nc1ccc(N2CCCCC2)cc1` it is 42.1% (active); for `CC(=O)c1cnc(SCCN2C(=O)c3ccccc3C2=O)nc1C` it is 9.5% (inactive).
The figure for `Oc1cccc(C2c3[nH]c4ccccc4c3CCN2Cc2cnn(-c3ccccc3)c2)c1` (configuration not stated) is -56.9% (inactive); for `O=C(NCc1ccco1)/C(=C\c1cccc([N+](=O)[O-])c1)NC(=O)c1ccco1` it is 9.4% (inactive); for `CCC(C)CN1CCC(CO)(Cc2ccccc2Cl)CC1` (configuration not stated) it is 1.5% (inactive).
As for `Cc1ccc2c(c1)-c1c(ssc1=S)C(C)(C)N2C(=O)CN1C(=O)c2ccccc2C1=O`, the inhibition is 50% (active).
As for `O=C(CSc1nnc2ccccn12)c1ccccc1`, the figure is -1.2% (inactive).
As for `Cc1c(NS(=O)(=O)c2cccc(C(=O)Nc3ccc(SC(F)F)cc3)c2)c(=O)n(-c2ccccc2)n1C`, the figure is -1.9% (inactive); as for `O=[N+]([O-])c1ccc(C=Nc2ccc(Cl)cc2Cl)s1`, 69% (active).
As for `CC(NC(=O)C1CCC(CNc2c(N3CCOCC3)c(=O)c2=O)CC1)c1ccccc1` (configuration not stated), the figure is 9.1% (inactive); as for `CC1CCN(c2ccc(C(=O)NCc3ccc4c(c3)OCO4)cc2[N+](=O)[O-])CC1`, 20.8% (inactive); as for `Cc1nc2nc(SCC(=O)c3ccccc3)[nH]c2cc1Br`, 13.3% (inactive).
In the case of `CCOC(=O)C(=O)Nc1nc(-c2ccccc2)c(CC)s1`, the inhibition was 16.8% (inactive).
The figure for `O=C(C[C@H]1C(=O)N(c2ccc(F)c(F)c2)C[C@@H]1Cc1ccccc1)Nc1ccccc1` is 1.6% (inactive).
Consider `O=C(NCCC1CCCCN1S(=O)(=O)c1ccccc1)C(=O)NCC1CCCO1` (configuration not stated), for which the inhibition is 7.7% (inactive).
The figure for `COC(=O)[C@]12CCCCC=C1N(Cc1ccc3c(c1)OCO3)C(=O)[C@H](CC(=O)NCc1cccs1)C2` is 19.5% (inactive); for `Cc1ccc(S(=O)(=O)n2oc(=O)c(C3CCCCC3)c2N)cc1` it is 7.6% (inactive); for `CN(C)S(=O)(=O)c1cccc(-c2nn(-c3ccccc3)cc2/C=C2\SC(=S)N(CC(=O)O)C2=O)c1` it is 44% (active).
The figure for `O=C(CCNC(=O)c1ccc([N+](=O)[O-])cc1)NC1CCCCC1` is 15.8% (inactive); for `Cc1cc([N+](=O)[O-])c(N2CCC[C@@H]2C(=O)O)c([N+](=O)[O-])c1` it is 2.1% (inactive); for `COc1ccccc1CNC(=O)COC(=O)c1sc(C)nc1C` it is 17.6% (inactive).
Turning to `CCOCCCNC(=O)c1c[nH]c2cc(C)ccc2c1=O`, the inhibition is 5.8% (inactive).
The figure for `COc1cc(C(=S)N2CCOCC2)cc(OC)c1OC(=O)c1cc([N+](=O)[O-])c(C)c([N+](=O)[O-])c1` is 27.5% (inactive); for `Nc1ccc2nc3c(=O)[nH]c(=S)[nH]c3nc2c1` it is 46.9% (active).
The figure for `Cc1cccc(S(=O)(=O)N(C)C[C@H]2OCc3cnnn3CCCC(=O)N([C@@H](C)CO)C[C@H]2C)c1` is 14.1% (inactive); for `CCOC(=O)c1c(C)oc(C)c(C(=O)OCC)c1=O` it is 11.2% (inactive).
The figure for `COCCNC(=S)N1CCC(NC(=O)C23CC4CC(CC(C4)C2)C3)CC1` is 8.9% (inactive); for `Clc1ccc(C2=CSC3=Nc4cccc5cccc(c45)N23)cc1` it is 70.7% (active).
For the molecule `CCN(C(=O)CSc1ncnc2sccc12)c1c(N)n(Cc2ccccc2)c(=O)[nH]c1=O`, the inhibition was -25% (inactive).
As for `COc1ccc(NC(=O)CSc2nncc(=O)n2N)cc1OC`, the figure is 8% (inactive).
The figure for `Cc1nc2ccccc2n1C(=O)N1CCOCC1` is 11.5% (inactive).
For the molecule `O=C(/C=C/c1cccs1)NCc1cccnc1`, the inhibition is -2.1% (inactive).
As for `CC/C(=N/Nc1ccccc1)c1cnnc(SC)n1`, the inhibition is 61.2% (active).
The figure for `CCCN1C(=O)C(Cc2nc3ccccc3c(=O)n2-c2ccccc2)c2cc(C)ccc21` (configuration not stated) is 12.4% (inactive); for `Cc1cc(C)cc(N(CC(=O)NC2CCCC2)C(=O)CCC(=O)Nc2nccs2)c1` it is 10.9% (inactive); for `COc1ccc(C(=O)OCC(=O)Nc2cc(C)on2)cc1F` it is 10.9% (inactive).
Regarding `CC1(C)Cc2cccc(OCC(N)=O)c2O1`, the inhibition was 20.9% (inactive).
As to `O=C(c1cc2cc(Br)cc(Br)c2oc1=O)N1CCOCC1`, the inhibition is -4.2% (inactive).
As for `CCc1ccc(-c2nnn(Cc3nc4ccccc4s3)n2)cc1`, the figure is 14% (inactive); as for `Cc1nn(Cc2ccc(Cl)cc2)c(Cl)c1/C=N/NC(=O)CNc1ccccc1F`, 7.1% (inactive).
The figure for `COC(=O)CNC(=O)c1ccc2c(c1)S(=O)(=O)c1ccccc1C2=O` is 23.2% (inactive); for `CC(=O)N/C(=C\c1ccc(F)cc1)C(=O)NC(Cc1ccccc1)C(=O)O` (configuration not stated) it is 2.6% (inactive); for `COc1ccc(C(=O)N(CCN2CCOCC2)CC(=O)NC2CCCC2)cc1OC` it is -1.7% (inactive).
The figure for `CC1CCCC(N2CCN(C(=O)c3ccc(F)cc3)CC2)C1` (configuration not stated) is 7.2% (inactive); for `CCOC(=O)C(CC)Sc1ncnc2c1nnn2-c1ccc(F)cc1` (configuration not stated) it is 40.3% (active); for `CC(=O)NC(CC(=O)O)c1ccc(F)cc1` (configuration not stated) it is -2% (inactive).
Consider `O=C(COC(=O)c1ccc([N+](=O)[O-])o1)NC12CC3CC(CC(C3)C1)C2`, for which the inhibition is 35.1% (active).
On to `CCN(CC)C(=O)CC1(c2ccccc2OC)CCOC(C(C)C)C1` (configuration not stated), for which the inhibition is 4% (inactive).
On to `CCC1CCCCN1C(=O)Nc1cccc(NC(=O)N2CCCCC2CC)c1` (configuration not stated), for which the inhibition was 13% (inactive).
As for `CCc1ccc(C(=O)NC(=S)Nc2ccccc2N2CCOCC2)cc1`, the figure is 30.3% (inactive); as for `O=C1NC(=O)C2C1C(c1ccc([N+](=O)[O-])cc1)=NN2Cc1ccccc1` (configuration not stated), -27.9% (inactive).
As for `Cc1cc(C=O)c(C)n1-c1ccc(NC2CCCCC2)c([N+](=O)[O-])c1`, the figure is 56.6% (active); as for `c1ccc(-c2c[nH]c(-c3ccccc3)c2)cc1`, -22% (inactive).
The figure for `Clc1ccc(C2[C@H]3CN(CC4CCCCC4)[C@H](c4ccccc4)C34CC2(c2cccnc2)C4)cn1` (some centres not stated) is 7.6% (inactive).
